Laboratory results taken from PubChem BioAssay (NCATS).
Records with an inconclusive call do not appear. Unmarked numbers belong to inactive results. Calls of active or inactive are those of the source. Calls come from the whole dose curve; as a rule, active = well fitted inhibition curve with a large enough effect; inconclusive = small, poorly fitted or top-dose-only effect; inactive = no such curve, though single readings can be large or run the other way.

Assay: qHTS for Inhibitors of ATXN expression: Validation (AID 588378); note: nearly all actives have a fitted effect of over 75% in size
Conditions: cell-based ATXN2 expression reporter assay, luminescence; series mostly up to 57.1 µM; activity change, negative = inhibition: at the top concentration
Procedure, shortened: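 After a 2 h attachment and 24 h compound incubation, HEK293-ATXN2-FFLuc wells are read for fluorescence at 405 nm excitation/525 nm emission as a viability measure, then for Bright-Glo luminescence reflecting ATXN2 expression.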
% is set by controls: 0 for no effect and ±100 for the full control effect; potency is the fitted concentration of half-maximal effect.

SMILES	activity change, negative = inhibition [%]	Potency
O=C(O)CC1CCCc2ccccc2C1O (stereo not given)	10.2	–
CCCCN1CCC(n2c(=O)[nH]c3ccccc32)CC1	9.22	–
COc1ccccc1CNCCCCCCNCCCCCCCCNCCCCCCNCc1ccccc1OC	-27.5	–
N.N.O=C(O)C1(C(=O)O)CCC1.[Pt]	-21.2	–
O=C(c1cc(O)c(O)c([N+](=O)[O-])c1)c1ccccc1F	-22.3	–
O=C(CCCCCN1CCN(c2ccccc2-c2ccccc2)CC1)NC1CCCc2ccccc21 (stereo not given)	–	20 µM (active)
NCCCCCCCCCCN	-26.9	–
N#C/C(=C\c1ccc(O)c(O)c1)C(=O)c1ccc(O)c(O)c1	-22.9	–
NO	-1.17	–
CN1C2CCC1CC(OC(=O)C(O)c1ccccc1)C2 (stereo not given)	-8.99	–
CCCCCCCCc1ccc(-c2ccc(C(=O)O)cc2)cc1	-2.91	–
C[N+](C)(C)CCOP(=O)(O)OP(=O)([O-])OC[C@H]1O[C@@H](n2ccc(N)nc2=O)[C@H](O)[C@@H]1O	27.8	–
CSc1nc(N)c2ncn([C@@H]3O[C@H](COP(=O)(O)OP(=O)(O)OP(=O)(O)O)[C@@H](O)[C@H]3O)c2n1	-1.1	–
CN1C2CC(OC(=O)[C@H](CO)c3ccccc3)CC1C1OC12 (stereo not given in full)	1.42	–
Nc1ncnc2c1ncn2[C@@H]1O[C@H](COP(=O)(O)CP(=O)(O)OP(=O)(O)O)[C@@H](O)[C@H]1O	0.825	–
CCCCC/C=C\CC(O)/C=C/c1cccc(CC(O)CCCCO)n1 (stereo not given)	-15.9	–
CCN(CC)c1ncnc2c1ncn2[C@@H]1O[C@H](COP(=O)(O)OP(=O)(O)C(Br)(Br)P(=O)(O)O)[C@@H](O)[C@H]1O	-18.8	–
CC(=O)SCC[N+](C)(C)C	-0.527	–

SMILES	activity change, negative = inhibition [%]	Potency
COc1cccc(OC)c1OCCNCC1COc2ccccc2O1 (stereo not given)	-20.8	–
CC(COc1ccc(/C=C/c2ccccc2)cc1)[N+](C)(C)C (stereo not given)	-21.8	–
CCOC(=O)C1=C(C)NC(C)=C(C(=O)OCC)C1c1c(F)c(F)c(F)c(F)c1F	4.31	–
O=C(O)/C=C/C(O)c1ccc(Cl)cc1 (stereo not given)	3.67	–
O=C1NC(=O)/C(=C/c2ccc3nccnc3c2)S1	1.97	–
C[N+](C)(CCCCCC[N+](C)(C)CCCN1C(=O)c2cccc3cccc(c23)C1=O)CCCN1C(=O)c2cccc3cccc(c23)C1=O	-5.41	–
Clc1ccc(N2CCN(Cc3cc4ccccn4n3)CC2)cc1	-16.2	–
Cc1ccc(C(=O)O[C@H](C(=O)O)[C@@H](OC(=O)c2ccc(C)cc2)C(=O)O)cc1 (tested in a mixture with another compound)	0.15	–
COc1cccc(C(=O)NCCN2CCN(c3ccc(Cl)cc3)CC2)c1	-10.5	–
Nc1nc(Cl)nc2c1ncn2[C@@H]1O[C@H](COP(=O)(O)OP(=O)(O)OP(=O)(O)O)[C@@H](O)[C@H]1O	19.2	–
CC(N)C(=O)OC(C)(C)Cc1ccc(Cl)cc1 (stereo not given)	-25.1	–
OCC1O[C@H](O)C(Cl)C(O)C1O (stereo not given in full)	22.5	–
O=[N+]([O-])c1ccc(CSc2ncnc3c2ncn3[C@@H]2O[C@H](CO)[C@@H](O)[C@H]2O)cc1	7.43	–
Nc1ncnc2c1ncn2[C@@H]1O[C@H](COP(=O)(O)OP(=O)(O)OP(=O)(O)OP(=O)(O)OC[C@@H]2O[C@H](n3cnc4c(N)ncnc43)[C@@H](O)[C@H]2O)[C@@H](O)[C@H]1O	96.2	–
CCCCC#Cc1nc(NC)c2ncn([C@@H]3O[C@H](CO)[C@@H](O)[C@H]3O)c2n1	-14.2	–
Nc1nc(SCc2ccc([N+](=O)[O-])cc2)c2ncn([C@@H]3O[C@H](CO)[C@@H](O)[C@H]3O)c2n1	-4.31	–
NCCCCC(=O)O	-8.89	–
